Sampled rows, rich in hits. Any-hit rate of the full collection: about 0.72%.
MRP-1 activ = activators of MRP-1; H69AR cells + doxorubicin, viability rescue, CellTiter-Glo; viability increase, % at 10 µM; 0.61% of 140,000 active; AID 799;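 active = viability gain under doxorubicin at or above a set limit, the compound median plus 3 SD, cut at about 4.7% in these data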;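 note: MRP-1 overexpressing cells given doxorubicin 25 µM after compound pretreatment; 18-22 h compound pretreatment then 72 h with doxorubicin before readout; 0% = doxorubicin-only wells and 100% = vehicle-treated cells without doxorubicin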
MRP resist rev = MRP-mediated drug resistance reversal; H69AR cells + 2 uM doxorubicin, CellTiter-Glo, 72 h; differential viability (reversal), % at 10 µM; 0.04% of 85,000 active; AID 602;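 active = viability drop by adding the cancer drug above about 55%, with treated viability meeting a 40% cutoff, limit read from the data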;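 note: viability without doxorubicin minus viability with 2 µM doxorubicin for each compound; larger differential means the compound sensitizes cells more to doxorubicin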
Phagocyt inh = macrophage phagocytosis inhibition; 0.07% of 110,000 active; inhibition, % at 5 µM; J774A.1 macrophage IgG-bead phagocytosis, imaging;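 active = inhibition above the mean of the plate negative controls plus 5 SD, cut at about 13% in these data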;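 note: phagocytic index as fraction of beads internalized from green versus red external bead signal; plate controls were DMSO negative control for no effect and cytochalasin-D positive control for full effect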
An asterisk follows results filed as active; . = not tested or not shown; [ ] = another dose, or the depositor's remark.

SMILES	MRP-1 activ	MRP resist rev	Phagocyt inh
CCc1nnc(NC(=O)[C@@H](NC(=O)c2cccc(S(=O)(=O)N(CC)CC)c2)C(C)C)s1	5.2*	.	0
O=C(CSc1ccc(Cl)cc1)Nc1cc(-c2nc3ncccc3o2)ccc1Cl	2	.	-2
CCN(CC)C(=S)SCC(=O)NC12CC3CC(CC(C3)C1)C2	-2	.	-11
S=C(NNc1ccc2ccccc2c1)NC1CCCCC1	-3	.	-9
CC(=O)Nc1cccc(Oc2ncnc3scc(-c4ccc(C(C)C)cc4)c23)c1	-1	.	-4
Cc1cc(C)c(S(=O)(=O)c2ccccc2)c(Cl)n1	-1	.	0
Cc1cc(N/N=C/c2ccc(O)cc2O)nc(-c2ccccc2O)n1	3	.	-8
COc1cccc(Nc2ncc(C(=O)O)c3ccccc23)c1	5.1*	0	.
CCCNC(=O)c1oc2ccc3c(c2c1C)C(=O)CC(C)(C)O3	7.1*	14	.
COc1ccc(/C=N/Nc2nnc(-c3ccccc3)c(=O)[nH]2)cc1	-4	.	-3
Cc1cc(Br)ccc1NC(=O)CNC(=O)CN1C(=O)NC2(CCCCCC2)C1=O	7.5*	2	-1
Cc1ccc(NC2=CC(=O)CC(c3ccc(Cl)cc3)C2)cc1 (configuration not stated)	4.7*	.	-8
COc1ccc(/C=N/Nc2cc(C)nc(NS(=O)(=O)c3ccc(C)cc3)n2)cc1	-4	.	-4
CCn1cnc2c1c(=O)n(CC(=O)N1CCc3ccccc31)c(=O)n2Cc1ccccc1	2	3	0
CN(C(=O)c1c(Br)cnn1C)C12CC3CC(CC(C3)C1)C2	-3	.	-4
Cc1ccc(CC2SC(=O)NC2=O)cc1Cl (configuration not stated)	4.8*	2	.
COc1cc(/C=C/C(=O)Nc2ccc(N3CCCCC3)c(S(=O)(=O)Nc3ccccc3Cl)c2)cc(OC)c1OC	-1	.	-13
CCOC(=O)Nc1sc(C)c(C)c1C(N)=O	1	.	-3
COc1ccc(NC(=O)CN(C)C(=O)c2ccc(C)s2)cc1	-1	14	.
COc1ccc(COc2cc(-c3cccc(OC)c3)nc3ccc(NC(=O)C(C)C)cc23)cc1	-4	.	.
CNc1sc(C(=O)c2ccc(F)cc2)c(N)c1-c1nc2ccccc2s1	3	2	0
COc1ccc(-c2csc(N3C(=O)CNC3=S)n2)cc1	3	.	-3
C=CCOc1ccc(/C=C/C(=O)Nc2ccc(C(=O)NC)cc2)cc1	-1	.	-4
O=C1[C@@H]2[C@H](Cc3ccc(O)cc3)N[C@]3(C(=O)Nc4ccccc43)[C@@H]2C(=O)N1c1ccc(F)cc1	5.7*	11	-1
COc1ccc(NC(=O)CCCN2C(=O)/C(=C\c3ccco3)SC2=S)cc1	-5	.	-7
SMILES	MRP-1 activ	MRP resist rev	Phagocyt inh
CCOC(=O)c1sc(N2N=C(C)/C(=C\c3ccc(OCC(=O)OC)cc3)C2=O)nc1C	-1	.	0
O=C(CSc1ncn[nH]1)NCCC(c1ccccc1)c1ccccc1	9.8*	3	-4
Cc1ccc(NC(=O)CC2SC(=O)NC2=O)cc1 (configuration not stated)	2	.	-3
CC1(C)O[C@@H]2C[C@H]3[C@@H]4C[C@H](F)C5=CC(=O)CC[C@]5(C)[C@H]4[C@@H](O)C[C@]3(C)[C@]2(C(=O)CO)O1	5.2*	-4	.
C=CCc1c(C)nc(-c2ccccc2)nc1Nc1ccc(O)cc1	-4	.	-11
COc1ccc(OC)c(NC(=O)C(=O)NNC(=O)c2cccs2)c1	-2	.	-7
CN=c1scc(-c2cccs2)n1/N=C/c1ccc(O)c(O)c1O	-5	.	2
CC(C)(C)c1ccccc1OCC(=O)Nc1ncn[nH]1	2	-4	0
CC1(C)C2CCC1(C)C(OCC[N+](C)(C)CC(=O)OC1CCCCC1)C2 (configuration not stated)	-3	.	20
O=C(N/N=C/c1ccccn1)c1cc(-c2ccc3ccccc3c2)n[nH]1	7.5*	.	-8
COc1ccc(N/N=C(/C(N)=O)C2=NC(C)(C)Cc3ccccc32)cc1	-4	.	-2
COC(=O)c1ccc(OC)c(CSc2nnc(COc3ccccc3)o2)c1	1	11	-1
Cc1nc(C)c(-c2nnc(-c3ccc(C(C)(C)C)cc3)o2)cc1C(=O)NN	-1	.	-7
O=C(/C=C/c1cccc(OCc2ccccc2)c1)c1cccnc1	-6	.	-5
COc1ccc(OC)c(Nc2nc(N)nc(-c3cc4ccccc4o3)n2)c1	-3	-24	36*
C/C(=N\OC(=O)c1cccc(C(F)(F)F)c1)c1sc(-c2ccccc2)nc1C	3	.	0
CCCCc1ccc(NC(=O)c2c(C)noc2C)cc1	8.7*	22	-1
Cc1ccc(-c2[nH]c3ccccc3c2SCCNC(=O)c2ccc(S(=O)(=O)N3CCOCC3)cc2)cc1	-4	.	.
c1ccc(OCCSc2nc3ccccc3[nH]2)cc1	5.3*	27	.
COc1cccc(NC(=S)NC2CC(C)(C)NC(C)(C)C2)c1	-3	.	-9
Cc1ccc(Cn2c(SCC(=O)N/N=C/c3ccc(C)o3)nc3ccccc32)cc1	4.7*	.	.
O=C(/C=C/c1ncc(C(F)(F)F)cc1Cl)OCc1ccccc1	-1	.	0
O=C(c1cnn2c(C(F)(F)F)cc(-c3cccs3)nc12)N1CCN(C(c2ccccc2)c2ccccc2)CC1	8.3*	5	.
O=C(NCCCN1CCC(Cc2ccccc2)CC1)C1CC(=O)N(C2CCCCCC2)C1 (configuration not stated)	-4	13	0
Cc1ccc(C(=O)N/N=C\c2cc3c(cc2Br)OCO3)s1	2	.	-4
SMILES	MRP-1 activ	MRP resist rev	Phagocyt inh
CC1CCC(NC(=O)c2ccc(NC(=O)c3ccc(=O)[nH]c3)cc2)CC1 (configuration not stated)	-3	.	.
COc1ccccc1-c1cc(C(=O)NC(C)c2ccccc2)no1 (configuration not stated)	5.1*	-4	-1
CC(=O)NCCC(=O)Nc1nc(-c2cccs2)c(-c2cccs2)s1	0	.	3
Cc1cccc2nc(CSC(=N)N)c(Br)n12	2	.	-5
CC(=O)Nc1ccc(S(=O)(=O)NCc2ccc(C(=O)NC(C)c3ccccc3)cc2)cc1 (configuration not stated)	-2	17	0
COc1ccccc1NS(=O)(=O)c1cc(NC(=O)c2ccc3c(c2)OCCO3)ccc1C	-2	.	1
Cn1cnnc1SCC(=O)NN(c1ccccc1)c1ccccc1	0	.	27*[artifact]
CCCCCCC(C)NC(=S)Nc1cc(S(=O)(=O)N(C)C)ccc1C (configuration not stated)	-3	.	-2
O=C(Cn1c(=O)c2c(ncn2Cc2ccccc2)n(Cc2ccccc2)c1=O)N1CCc2ccccc21	5.3*	16	-2
c1ccc(CSc2nnc(SCc3ccccn3)s2)nc1	-2	-10	-2
COc1cccc(C2C(C(=O)Nc3nc4ccccc4s3)=C(C)NC3=C2C(=O)CC(C)(C)C3)c1OC (configuration not stated)	7.9*	.	2
Cc1cc(=O)oc2cc(OCC(=O)Nc3nnc(C(C)C)s3)ccc12	1	27	-1
Oc1c(C(c2cccs2)N2CCC3(CC2)OCCO3)sc2ncnn12 (configuration not stated)	4	1	-1
CCOC(=O)c1cc(-c2ccccc2)sc1NC(=O)C(C)Sc1nnc(C)s1 (configuration not stated)	9.2*	.	-4

Screening data from PubChem BioAssay.
